Most compounds without a hit are left out; they make up all but 21% or so of the library.
TDP1 cell noCPT: qHTS for Inhibitors of human tyrosyl-DNA phosphodiesterase 1 (TDP1): qHTS in cells in absence of CPT; DT40 Tdp1-/- hTDP1 cells, no CPT, ATP luminescence, 48 h; Potency, µM (series often up to 46.2 µM), most hits filed as inhibitors; hit rate 15% among 420,000; AID 686978, 2013; also: nearly all actives have a fitted effect of over 55% in size
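Seeded 400 DT40-hTDP1 cells/well (vehicle DMSO, no 20 nM CPT); pinned compounds; ≥48 hr at 37 °C; CellTiter-Glo luminescence as viability measure.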
RORg inh: qHTS for inhibitors of ROR gamma transcriptional activity | Nuclear receptor ROR-gamma (Mus musculus), P51450 | Drosophila S2 Gal4-RORgamma UAS-luciferase reporter, 20 h | Potency, µM (titrated, usually from 53.6 µM), actives largely listed as inhibitors | hit rate 5.4% among 310,000; also: nearly all actives have a fitted effect of over 60% in size
Target sequence (P51450 whole entry, looked up, the tested form may be a part): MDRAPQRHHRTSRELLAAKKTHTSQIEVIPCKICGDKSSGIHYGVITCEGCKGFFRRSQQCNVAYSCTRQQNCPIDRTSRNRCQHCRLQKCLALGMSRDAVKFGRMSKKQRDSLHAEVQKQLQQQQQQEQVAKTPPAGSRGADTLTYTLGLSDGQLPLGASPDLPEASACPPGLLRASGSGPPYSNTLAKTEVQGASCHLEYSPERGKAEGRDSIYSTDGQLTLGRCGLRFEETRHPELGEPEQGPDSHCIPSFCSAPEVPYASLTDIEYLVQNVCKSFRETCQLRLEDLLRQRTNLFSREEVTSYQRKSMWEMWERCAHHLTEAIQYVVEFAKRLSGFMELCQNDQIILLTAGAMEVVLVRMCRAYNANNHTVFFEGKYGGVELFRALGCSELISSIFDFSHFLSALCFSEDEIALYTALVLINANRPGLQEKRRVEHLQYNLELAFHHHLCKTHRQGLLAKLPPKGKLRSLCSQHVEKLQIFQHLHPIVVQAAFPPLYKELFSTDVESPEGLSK
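Schneider cells (Drosophila), stable Gal4 DBD–ROR gamma + UAS-luc; 1 hr cmpd preincubation; Cu2+ induction 700 uM final; 20 hr ambient; luminescence.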
TDP1 cell CPT: qHTS for Inhibitors of human tyrosyl-DNA phosphodiesterase 1 (TDP1): qHTS in cells in presence of CPT; chicken DT40 Tdp1-/-;hTDP1 cells + 20 nM CPT, ATP luminescence, 48 h; Potency, µM (top dose mostly 46.2 µM), most hits filed as inhibitors; hit rate 12% among 420,000; AID 686979, 2013; also: nearly all actives have a fitted effect of over 55% in size
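Cell growth measured by CellTiter-Glo luminescence after a minimum 48 h, 37 C compound exposure with 20 nM CPT in Tdp1-knockout DT40 cells stably expressing hTDP1, seeded 400/well; qHTS titration format.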
IL1B secr inh: qHTS for Inhibitors of Inflammasome Signaling: IL-1-beta AlphaLISA Primary Screen. THP-1 LPS/ATP IL-1B secretion, AlphaLISA, 16 h; hits give low values. activity change, % at 57.5 µM. hit rate 4.7% among 360,000; in the data active = activity change below about -50%; inconclusive = mostly about -30% to -49%
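Secreted IL-1B measured by AlphaLISA bead assay after 16 h compound exposure of THP-1 cells; compounds (final up to 57.5 uM) added 1 h before LPS (250 ng/mL) and ATP (1.25 mM) stimulation; lower signal means less secretion.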
ELG1 repair inh: qHTS screen for small molecules that inhibit ELG1-dependent DNA repair in human embryonic kidney (HEK293T) cells expressing luciferase-tagged ELG1; hit rate 2.3% among 330,000; Potency, µM (top dose mostly 46.1 µM), actives largely listed as inhibitors; HEK293T ELG1-luciferase reporter, luminescence, 16 h; DNA damage induced by 5-fluorouridine; also: nearly all actives have a fitted effect of over 55% in size
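Luminescence from the luciferase reporter, measured 30 min after ONE-Glo reagent at room temperature, was the read-out. Beforehand, 2,000 cells per well were exposed for 16 hr at 37 °C to 5-fluorouridine together with compound or vehicle.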
VP16 counter: VP16 counterscreen qHTS for inhibitors of ROR gamma transcriptional activity; Drosophila S2 Gal4-VP16 UAS-luciferase, luminescence, 20 h; Potency, µM (series often up to 53.6 µM), hits mostly inhibitors; hit rate 3.5% among 310,000; AID 2546, 2010;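 also: Gal4-VP16 expression switched on by copper sulfate through the metallothionein promoter; nearly all actives have a fitted effect of over 50% in size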
Hits are given with their value; – = inactive; ? = inconclusive; · = no result given; [ ] = another dose, or the depositor's remark. Unless noted, calls follow the shape of the dose curve; as a rule, active = well fitted curve in the direction sought with a large enough effect; inconclusive = small, poorly fitted or top-dose-only effect, or another doubt; inactive = no such curve, though single readings can be large; an effect the other way counts as inactive or inconclusive.

SMILES	TDP1 cell noCPT	RORg inh	TDP1 cell CPT	IL1B secr inh	ELG1 repair inh	VP16 counter
COc1ccc(OC)c(/C=C2\S/C(=N/NC(=O)c3ccc4ccccc4c3)NC2=O)c1	–	1.41µM	–	–	–	?
COc1cccc(-c2ncc3ccccc3c2COC(=O)c2ccc(C(F)(F)F)cc2)c1	?	·	?	–	21µM	·
COc1ccc(CCN(C)C(=O)c2cccc(S(=O)(=O)N3CCN(c4ccc(F)cc4)CC3)c2)cc1OC	16µM	·	15µM	–	·	·
CC(C)(C)c1ccc(-n2ncc3c2CCCC3NC(=O)c2csnn2)cc1 (configuration not stated)	11.6µM	–	?	–	–	?
O=[N+]([O-])c1ccccc1S(=O)(=O)NCCC1=CCCCC1	20.6µM	?	18.4µM	–	–	–
NCCN1C(=O)c2ccccc2C1(O)c1ccc(Cl)cc1 (configuration not stated)	13µM	·	?	–	·	·
O=C1/C(=C\c2ccncc2)CCc2ccccc21	15µM	·	13µM	-98	?	·
CCOC(=O)C1CCN(S(=O)(=O)c2cccc(-c3cn4cc(Cl)ccc4n3)c2)CC1	?	–	–	–	?	–
O=C(c1cccc(Cl)c1)C1CCCN(S(=O)(=O)c2ccccc2)C1 (configuration not stated)	?	–	?	–	–	–
C[N+](C)(C)CC/C=C1/c2ccccc2CSc2ccccc21	?	–	?	–	–	–
O=C(O)c1ccc(NC(=S)NC2CCCCC2)cc1	–	–	–	–	–	–
Cc1ccc(S(=O)(=O)N2CCN(C(=O)c3cc(-c4cccs4)nn3-c3ccccc3)CC2)cc1	18µM	·	13µM	–	?	·
CC(=O)c1ccc(N2CCN(c3ncnc4c3cnn4-c3cc(Cl)ccc3C)CC2)cc1	5.8µM	·	2.6µM	·	·	·
COc1ccc(Br)cc1CN(C)C(=O)CNC(=O)c1ccc2ccccc2c1	?	–	–	-75.4	?	–
Cc1cc[n+](CC(=O)c2ccc(NC(=O)c3ccccc3)cc2)cc1	?	–	?	–	–	–
Cc1ccc(-c2nnn(CC(=O)Nc3ccc(S(=O)(=O)N4CCC(C)CC4)cc3)n2)cc1	18µM	?	?	–	?	–
CCCCNC(=O)C[C@@H]1C[C@@]2(C(=O)OC)CCCCC=C2N(Cc2ccc3c(c2)OCO3)C1=O	?	·	?	-61	·	·
O=S(=O)(c1ccc(-c2cnc(C3CC3)o2)cc1)N1CCN(c2ccccc2F)CC1	–	·	?	·	·	·
CC1(C(=O)NS(=O)(=O)Cc2cccc(Cl)c2)CCN1C(=O)C/C=C/c1ccccc1 (configuration not stated)	–	·	–	–	·	·
CC(C)OC(=O)CN1CCN(C2c3ccccc3-c3ccccc32)CC1	29µM	–	?	–	–	–
COc1ccccc1NC(=O)NCCCN1CCN(c2cccc(Cl)c2)CC1	?	–	?	?	–	–
CCOc1cc(NC(=S)NCC2CCCO2)c(OCC)cc1NC(=O)c1cccc(C)c1 (configuration not stated)	?	4.5µM	?	?	?	11µM
CCOC(=O)C(=O)N/N=C/c1ccco1	–	–	–	–	?	–
Cc1ccc(SCC(=O)Nc2ccc3oc(-c4cccc(C)c4)nc3c2)cc1	14.6µM	·	?	·	·	·
COc1ccccc1CCNC(=O)Cn1c(=O)oc2ccccc21	?	–	20.6µM	–	–	–
SMILES	TDP1 cell noCPT	RORg inh	TDP1 cell CPT	IL1B secr inh	ELG1 repair inh	VP16 counter
Cc1ccc(P(=O)(c2ccc(C)cc2)[C@@H](NC(c2ccccc2)c2ccccc2)c2ccccc2)cc1	13µM	·	18.4µM	–	·	·
Cc1ccc(/C=C/S(=O)(=O)NCC(=O)OCC(=O)NCc2ccccc2)cc1	–	–	–	–	–	–
C/C(=N\Nc1nc2c(s1)CCCC2)c1ccc(Cl)cc1	8.2µM	1.3µM	13µM	-55	?	11µM
CC1(C)CC(n2c(NCCO)nc3c(c2=O)C2(CCCC2)Cc2ccccc2-3)CCO1 (configuration not stated)	?	–	?	-66.4	?	–
O=C1OCC2=C1C(c1ccc(F)cc1)c1cc3c(cc1N2)OCO3 (configuration not stated)	0.0326µM	–	0.164µM	–	?	–
CCCCNS(=O)(=O)c1cccc(NC(=O)[C@@H]2O[C@H](CO)[C@@H](O)[C@H]2O)c1	–	·	–	–	·	·
N#CCCN(Cc1cccnc1)CN1C(=O)c2ccccc2C1=O	–	·	–	–	·	·
Cc1cccc(NS(=O)(=O)c2ccc(NC(=O)N3CCCC3)cc2)c1	–	·	–	·	·	·
CCN(CC)c1cccc(OC2=NS(=O)(=O)c3ccccc32)c1	16.4µM	–	8.2µM	–	?	–
COc1ccc(-n2c(-c3ccc(C)cc3)cc3c2CC(C)(C)CC3=O)cc1Cl	–	·	–	·	·	·
O=C1NC(c2ccc(Cl)cc2)Nc2ccccc21 (configuration not stated)	–	?	–	–	–	–
O=C(NCc1ccccn1)C(=O)Nc1cc2c3c(c1)CC(=O)N3CCC2	–	·	–	–	–	·
COc1ccc(CCNC(=O)COC(=O)Cn2cnc3c2c(=O)n(C)c(=O)n3C)cc1	–	·	–	–	–	·
CC(=O)C1=C(C)NC(SCC(N)=O)=C(C#N)C1CC(C)C (configuration not stated)	?	–	–	–	–	–
COc1ccc(-c2sc3ccc(N4CCOCC4)cc3c2C#CCCO)cc1	4.6µM	·	6.5µM	–	?	·
CCCS(=O)(=O)NC(=O)C1(C)CCN(C(=O)c2ccc(OC(F)F)cc2)C1 (configuration not stated)	–	·	–	–	·	·
COc1ccc(-c2nc3ccccn3c2Cl)cc1	–	16µM	?	–	?	?
COc1ccc(-c2nnc(N3CCOCC3)c3ccccc23)cc1	–	–	–	·	?	–
COCCn1c(SCC(=O)c2ccccc2)nc2cc(C(=O)NC3CCCC3)ccc2c1=O	–	·	–	·	·	·
O=C(CSc1nc2ccccc2c(=O)n1CCC(=O)NC1CCCCC1)Nc1ccccc1Cl	–	·	–	·	·	·
COc1cc(OC)cc(-c2nnc(NC(=O)CCS(=O)(=O)c3ccccc3)o2)c1	16.4µM	·	?	-72.4	–	·
Cc1ccccc1C(=O)NCC(=O)NNC(=S)NC(=O)c1ccccc1	–	?	–	–	–	–
COc1ccc(/C=N/NC(=O)c2ccc(NC(C)=O)cc2)cc1COc1ccc(F)cc1F	–	11µM	?	–	–	10µM
Cc1ccc(NC(=O)Nc2cn(CC(C)C)c(=O)c3ccccc23)cc1N(C)C	23.1µM	·	20.6µM	·	·	·
